Common to all, as to test: yeast three-hybrid, YBZ-1, SC-Leu-His + 0.5 mM 3-AT, 4 days
Holding throughout (details): tags: N-Gal4 AD-HA kept; label: inside an RPR1-promoter hybrid RNA with tandem MS2 sites; ssRNA

The target in one test is PUM1 PUF domain R3-YWF (Homo sapiens, UniProt Q14671 828-1176, C935Y;R936W;Q939F). An outline of the steps: (§1)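 The interaction score is the log change in variant frequency from input to selection. Scores were computed in log2 with a pseudocount of 1 for absent variants, using Illumina sequencing of PCR-amplified repeat regions. The input came from four days on SC-Leu and the selection from four days on SC-Leu-His + 0.5 mM 3-AT. The cells were strain YBZ-1 (LexA–MS2 coat fusion, HIS3 reporter) co-expressing Pumilio-1 PUF domain libraries and matching RNA elements from a centromeric plasmid.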
PUM1 PUF domain R3-YWF, sequence (Q14671 828-1176 C935Y/R936W/Q939F): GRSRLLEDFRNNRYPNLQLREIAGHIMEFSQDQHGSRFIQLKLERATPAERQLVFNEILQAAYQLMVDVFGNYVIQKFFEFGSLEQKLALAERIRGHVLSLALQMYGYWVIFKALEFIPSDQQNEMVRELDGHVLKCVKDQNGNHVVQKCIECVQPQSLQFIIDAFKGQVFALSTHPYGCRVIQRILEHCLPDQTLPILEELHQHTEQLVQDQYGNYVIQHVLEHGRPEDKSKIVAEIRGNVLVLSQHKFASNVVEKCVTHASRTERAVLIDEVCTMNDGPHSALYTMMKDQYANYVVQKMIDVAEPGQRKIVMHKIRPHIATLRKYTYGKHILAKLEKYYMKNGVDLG

For the next test, the target named is PUM1 PUF domain R3-SQQ (Homo sapiens, UniProt Q14671 828-1176, C935S;R936Q). In a few lines: as §1
PUM1 PUF domain R3-SQQ, sequence (Q14671 828-1176 C935S/R936Q): as the sequence (Q14671 828-1176 C935Y/R936W/Q939F) above, with Y108S, W109Q, F112Q counted along it
For a further test, the target named is PUM1 PUF domain R5-RCL (Homo sapiens, UniProt Q14671 828-1176, C1007R;R1008C;Q1011L). An outline of the steps: as §1
PUM1 PUF domain R5-RCL, sequence (Q14671 828-1176 C1007R/R1008C/Q1011L): as the sequence (Q14671 828-1176 C935Y/R936W/Q939F) above, with Y108C, W109R, F112Q, C180R, R181C, Q184L counted along it
For a further test, the target named is PUM1 PUF domain R5-RGE (Homo sapiens, UniProt Q14671 828-1176, C1007R;R1008G;Q1011E). In a few lines:
as §1

Another test has as its target PUM1 PUF domain R7-QSG (Homo sapiens, UniProt Q14671 828-1176, S1079Q;N1080S;E1083G). An outline of the steps:
as §1

The target of the next test is PUM1 PUF domain R7-KPL (Homo sapiens, UniProt Q14671 828-1176, S1079K;N1080P;E1083L). In a few lines:
as §1

In a further test the target is PUM1 PUF domain R8-HFN (Homo sapiens, UniProt Q14671 828-1176, N1122H;Y1123F;Q1126N). An outline of the steps:
as §1

The target in another test is PUM1 PUF domain R2-RKC (Homo sapiens, UniProt Q14671 828-1176, N899R;Y900K;Q903C). An outline of the steps: as §1
PUM1 PUF domain R2-RKC, sequence (Q14671 828-1176 N899R/Y900K/Q903C): as the sequence (Q14671 828-1176 C935Y/R936W/Q939F) above, with N72R, Y73K, Q76C, Y108C, W109R, F112Q counted along it
In another test the target is PUM1 PUF domain R1-TGR (Homo sapiens, UniProt Q14671 828-1176, S863T;R864G;Q867R). In a few lines: as §1
PUM1 PUF domain R1-TGR, sequence (Q14671 828-1176 S863T/R864G/Q867R): as the sequence (Q14671 828-1176 C935Y/R936W/Q939F) above, with S36T, R37G, Q40R, Y108C, W109R, F112Q counted along it

PUM1 PUF domain R5-RGE, sequence (Q14671 828-1176 C1007R/R1008G/Q1011E): as the sequence (Q14671 828-1176 C935Y/R936W/Q939F) above, with Y108C, W109R, F112Q, C180R, R181G, Q184E counted along it
PUM1 PUF domain R7-KPL, sequence (Q14671 828-1176 S1079K/N1080P/E1083L): as the sequence (Q14671 828-1176 C935Y/R936W/Q939F) above, with Y108C, W109R, F112Q, S252K, N253P, E256L counted along it
PUM1 PUF domain R7-QSG, sequence (Q14671 828-1176 S1079Q/N1080S/E1083G): as the sequence (Q14671 828-1176 C935Y/R936W/Q939F) above, with Y108C, W109R, F112Q, S252Q, N253S, E256G counted along it
PUM1 PUF domain R8-HFN, sequence (Q14671 828-1176 N1122H/Y1123F/Q1126N): as the sequence (Q14671 828-1176 C935Y/R936W/Q939F) above, with Y108C, W109R, F112Q, N295H, Y296F, Q299N counted along it

Regarding “GGCUAGAACUAGUGGAUCCCCCGGCGCCCGGCGGCUCGAGCCCGGGUAAGUGUAAGUAGUCUGCAUGCCGCCGGGCGCCAUGCCUGCAGGUCGACUCUAGAAAACAUG”, the binding signal in the test with PUM1 PUF domain R3-YWF is 3.54 log2 enrichment (interaction score).

Consider “GGCUAGAACUAGUGGAUCCCCCGGCGCCCGGCGGCUCGAGCCCGGGUAAGUGUAAAUAGUCUGCAUGCCGCCGGGCGCCAUGCCUGCAGGUCGACUCUAGAAAACAUG”, for which the binding signal in the test with PUM1 PUF domain R3-SQQ was 2.27 log2 enrichment (interaction score).

In the case of “GGCUAGAACUAGUGGAUCCCCCGGCGCCCGGCGGCUCGAGCCCGGGUAAGUGUCAAUAGUCUGCAUGCCGCCGGGCGCCAUGCCUGCAGGUCGACUCUAGAAAACAUG”, the binding signal was 1.64 log2 enrichment (interaction score) with PUM1 PUF domain R5-RCL and 2.34 log2 enrichment (interaction score) with PUM1 PUF domain R5-RGE. On to “GGCUAGAACUAGUGGAUCCCCCGGCGCCCGGCGGCUCGAGCCCGGGUAAGUGUUAAUAGUCUGCAUGCCGCCGGGCGCCAUGCCUGCAGGUCGACUCUAGAAAACAUG”, for which the binding signal with PUM1 PUF domain R5-RCL was 2.91 log2 enrichment (interaction score); with PUM1 PUF domain R5-RGE, 0.96 log2 enrichment (interaction score). Turning to “GGCUAGAACUAGUGGAUCCCCCGGCGCCCGGCGGCUCGAGCCCGGGUAAGUUUAAAUAGUCUGCAUGCCGCCGGGCGCCAUGCCUGCAGGUCGACUCUAGAAAACAUG”, in the test with PUM1 PUF domain R7-QSG, the binding signal was 2.85 log2 enrichment (interaction score). For “GGCUAGAACUAGUGGAUCCCCCGGCGCCCGGCGGCUCGAGCCCGGGUAAGUCUAAAUAGUCUGCAUGCCGCCGGGCGCCAUGCCUGCAGGUCGACUCUAGAAAACAUG”, the binding signal in the test with PUM1 PUF domain R7-KPL was 2.86 log2 enrichment (interaction score). As to “GGCUAGAACUAGUGGAUCCCCCGGCGCCCGGCGGCUCGAGCCCGGGUAAGCGUAAAUAGUCUGCAUGCCGCCGGGCGCCAUGCCUGCAGGUCGACUCUAGAAAACAUG”, in the test with PUM1 PUF domain R8-HFN, the binding signal was 3.57 log2 enrichment (interaction score). Regarding “GGCUAGAACUAGUGGAUCCCCCGGCGCCCGGCGGCUCGAGCCCGGGUAAGUGUAAAGAGUCUGCAUGCCGCCGGGCGCCAUGCCUGCAGGUCGACUCUAGAAAACAUG”, the binding signal with PUM1 PUF domain R2-RKC is 5.3 log2 enrichment (interaction score). As for “GGCUAGAACUAGUGGAUCCCCCGGCGCCCGGCGGCUCGAGCCCGGGUAAGUGUAAAUCGUCUGCAUGCCGCCGGGCGCCAUGCCUGCAGGUCGACUCUAGAAAACAUG”, the binding signal with PUM1 PUF domain R1-TGR is 2.65 log2 enrichment (interaction score). On to “GGCUAGAACUAGUGGAUCCCCCGGCGCCCGGCGGCUCGAGCCCGGGUAAGUGUAAAUUGUCUGCAUGCCGCCGGGCGCCAUGCCUGCAGGUCGACUCUAGAAAACAUG”, for which, in the test with PUM1 PUF domain R1-TGR, the binding signal is 0.64 log2 enrichment (interaction score).
